From PubChem BioAssay AID1159580 (chemical genetic matrix, 2015)
Among all 5,500 compounds or so, about 2,000 (36%) were called active. Another 18% or so got no clear call; they are omitted. Cut-off read from the data, not from the text of the source: active = normalized growth mostly below about 0.91 (no sharp cut-off); inconclusive = no clear call, values can overlap the other calls; inactive = mostly above about 0.92. This is one part of the list.

Test: chemical genetic growth profiling, strain panel (AID 1159580);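 note: tested at 20 µM; growth read once vehicle control cultures reached saturation at 30 °C; 1 = growth at the plate median or of vehicle wells; lower values mean less growth of the strain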
Details: S. cerevisiae deletion strains, growth OD

Measured: normalized growth

CC(C)=CCC/C(C)=C/CC/C(C)=C/CO
active: locus YHR030C, strain SLT2, stronger effect = lower value 0.416 | locus YHR079C, strain IRE1, stronger effect = lower value 0.506 | locus YJL095W, strain BCK1, stronger effect = lower value 0.609 | locus YJR066W, strain TOR1, stronger effect = lower value 0.804 | locus YLR113W, strain HOG1, stronger effect = lower value 0.35 | locus YNL183C, strain NPR1, stronger effect = lower value 0.732 | locus YOR231W, strain MKK1, stronger effect = lower value 0.407 | locus YPL256C, strain CLN2, stronger effect = lower value 0.388
